An excerpt weighted towards active compounds, which were near 9.2% of everything screened.
FLuc modulator: firefly luciferase modulation, counter-screen for miR-21 project; purified FLuc, Km substrates, luminescence inhibition; Potency, µM (doses to about 57.5 µM), for inactives: at the highest dose activity change, negative = inhibition, actives largely listed as inhibitors; 6.9% of 360,000 active; P08659;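 note: plate controls were vehicle for no effect and reference inhibitor for full effect; nearly all actives have a fitted effect of over 55% in size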
Target sequence (P08659 whole entry, looked up): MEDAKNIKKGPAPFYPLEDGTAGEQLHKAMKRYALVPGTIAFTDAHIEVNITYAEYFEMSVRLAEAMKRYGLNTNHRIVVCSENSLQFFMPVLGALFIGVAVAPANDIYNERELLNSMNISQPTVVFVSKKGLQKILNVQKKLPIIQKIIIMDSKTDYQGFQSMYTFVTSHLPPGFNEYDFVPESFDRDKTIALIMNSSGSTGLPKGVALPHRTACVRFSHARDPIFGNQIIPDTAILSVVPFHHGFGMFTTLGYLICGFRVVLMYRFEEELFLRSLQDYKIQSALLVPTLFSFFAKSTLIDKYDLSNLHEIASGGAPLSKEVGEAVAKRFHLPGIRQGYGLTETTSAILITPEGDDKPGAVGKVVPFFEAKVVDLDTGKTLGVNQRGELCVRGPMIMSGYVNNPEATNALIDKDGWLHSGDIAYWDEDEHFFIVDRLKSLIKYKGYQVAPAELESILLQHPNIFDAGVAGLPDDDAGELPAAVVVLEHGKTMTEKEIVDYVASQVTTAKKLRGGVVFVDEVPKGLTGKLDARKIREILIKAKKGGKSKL
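Biochemical qHTS of compounds, final roughly 60 µM downward over six points, against 10 nM purified firefly luciferase using Km concentrations of substrates (10 uM D-luciferin, 10 uM ATP) in Tris acetate pH 7.5 buffer; luminescence output.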
SMN2 splice up: SMN2 splice variant enhancement | HEK293 SMN2-luciferase splicing reporter, luminescence, 30-36 h | Potency, µM (highest dose often 46.1 µM), without a hit: at the top dose activity change, positive = activation, usual class: activators | 2.8% of 210,000 active; note: % of control where 0% means no effect; nearly all actives have a fitted effect of over 55% in size
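HEK293 cells carry an SMN2 minigene-luciferase reporter in which exon 7 inclusion puts luciferase in frame. Cells were seeded at 2000 cells/well, attached for 10-12 hours, then exposed to compounds for 30-36 hours at 37C before ONE-Glo luminescence.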
ELG1 repair inh: ELG1-dependent DNA repair inhibition. HEK293T ELG1-luciferase reporter, luminescence, 16 h; DNA damage induced by 5-fluorouridine. Potency, µM (titrated, usually from 46.1 µM), for inactives: at the top dose activity change, negative = inhibition, hits mostly inhibitors. 2.3% of 330,000 active. AID 504467; note: % is set by controls: 0 for no effect and ±100 for the full control effect; nearly all actives have a fitted effect of over 55% in size
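Reporter activity after DNA damage by 5-fluorouridine is monitored. Compound-treated cells incubate 16 hr at 37 °C, then ONE-Glo is added for 30 min before luminescence reading.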
ELG1 genotox: induces genotoxicity in HEK293T cells with luciferase-tagged ELG1. 1.3% of 330,000 active. HEK293T ELG1-luciferase reporter, luminescence, 16 h. Potency, µM (titrated, usually from 46 µM), without a hit: top-dose activity change, positive = activation, hits mostly activators; note: % of control where 0% means no effect; nearly all actives have a fitted effect of over 60% in size
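After overnight (16 hr) compound treatment at 37 °C, ELG1-luciferase HEK293T cells were lysed with ONE-Glo; luminescence quantified 30 min later at room temperature.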
Rab9 promoter act: activates the Rab9 promoter. AID 485297. Potency, µM (top dose mostly 9.22 µM), for inactives: top-dose activation, negative = inhibition, hits mostly activators. Huh7 Rab9 promoter-luciferase reporter, luminescence, 24 h. 2.8% of 320,000 active; note: % of control where 0% means no effect; nearly all actives have a fitted effect of over 60% in size
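Luminescence read-out: Huh7 cells stably expressing Rab9-luciferase, treated 24 h with compound at 37 °C, then lysed with luciferase reagent for 10 min at ambient before reading.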
NPC1 prom act: activators of NPC1 promoter | AID 485313 | 2.4% of 320,000 active | Huh7 NPC1 promoter luciferase reporter, 24 h | Potency, µM (highest dose often 9.22 µM), for inactives: at the top dose activation, actives largely listed as activators; note: % of control where 0% means no effect; nearly all actives have a fitted effect of over 60% in size
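In 1536-well qHTS, Huh7 cells harboring an NPC1 promoter–luciferase construct received compound for 24 h; activation was quantified by luminescence following luciferase reagent addition.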
Active calls of the source: *; ? = inconclusive; . = no result given; [ ] = another dose, or the depositor's remark. Calls come from the whole dose curve; as a rule, active = well fitted curve in the direction sought with a large enough effect; inconclusive = small, poorly fitted or top-dose-only effect, or another doubt; inactive = no such curve, though single readings can be large; an effect the other way counts as inactive or inconclusive. Potency is the fitted concentration of half-maximal effect.

SMILES	FLuc modulator	SMN2 splice up	ELG1 repair inh	ELG1 genotox	Rab9 promoter act	NPC1 prom act
CC(=O)OCC(=O)[C@@]1(O)CCC2C3CCC4=CC(=O)CC[C@]4(C)C3C(O)C[C@]21C (some centres not stated)	.	2%	.	.	.	.
CCCc1nc2ccccc2c(C(=O)OCC(=O)N2CCc3ccccc32)c1CC	?	-51%	16µM*	-13%	-2%	-1%
COc1cc(NC(=O)/C=C/c2ccccc2)c(C(=O)O)cc1OC	6µM*	.	?	15%	7%	4%
Cc1ccc(NC(=O)CN(C)C(=O)CCC(=O)N2CCOCC2)cc1	-3%	.	18%	0%	0%	4%
C/C(=N\NC(=O)c1ccccc1O)C1C(=O)c2ccccc2C1=O	13µM*	10µM*	?	8.2µM*	28%	?
CC1CN(S(=O)(=O)c2ccc(NC(=O)c3cc(-c4ccccc4O)n[nH]3)cc2)CC(C)O1 (configuration not stated)	-1%	-15%	20µM*	-13%	-5%	-6%
CCOc1cc(/C=N/N=C(N)N)ccc1OCc1ccc(Cl)cc1	?	-62%	-11%	1%	-5%	-5%
CC1(C)Cc2c(sc3nc(SCC(=O)O)nc(N)c23)CO1	-18%	.	6%	0%	2%	-3%
CCC(=O)Oc1ccc2c(c1)O/C(=C\c1ccco1)C2=O	3.4µM*	.	?	9%	12%	1%
Cc1ccc2c(CC(=O)N(Cc3ccc(N(C)C)cc3)Cc3ccco3)coc2c1C	-1%	11%	.	.	.	.
C/C(=N/NC(=O)CNS(=O)(=O)c1ccccc1)c1ccc(Br)cc1	-1%	.	10%	2%	1%	-2%
COc1cc(-c2cc(C(=O)Nc3ccc(C)c(S(=O)(=O)N4CCOCC4)c3)c3ccccc3n2)cc(OC)c1OC	.	.	2.1µM*	-7%	.	.
Cc1ccc(NC(=O)c2ccccc2OCC(=O)Nc2ccccc2F)cc1S(=O)(=O)N(C)C	7.6µM*	.	?	0%	19%	8%
COc1cccc2cc(C(=O)Oc3ccccc3)c(=O)oc12	12µM*	.	8%	2%	-2%	-3%
CC1CCN(S(=O)(=O)c2cccc(C(=O)NCc3cccs3)c2)CC1	-1%	6%	-9%	-2%	-1%	-4%
O=c1sc(Nc2ccccc2)nc2ccsc12	12µM*	1%	?	18µM*	?	7%
CCn1cc(Br)c(C(=O)NN)n1	3%	8%	?	1%	2%	?
O=C(Cc1ccccc1[N+](=O)[O-])NCc1ccc(Cl)cc1	17µM*	20µM*	?	?	?	?
CCn1c(SCC(=O)N2c3ccccc3Sc3ccccc32)nnc1-c1ccco1	1%	-1%	?	-5%	-1%	-8%
COc1ccc(C(=O)COC(=O)c2cccc(NC(=O)c3ccc(OC)c(OC)c3)c2)cc1	0.6µM*	-2%	.	.	.	.
COc1ccc(C)cc1NC(=O)c1ccc2c(Cl)c3c(nc2c1)CCC3	1.7µM*	-10%	.	.	.	.
COc1ccc(SC[C@H](CC(C)C)N2CCN(CCc3ccccc3)CCC2=O)cc1	19µM*	.	-12%	-3%	0%	14%
CCN(C(=O)CSc1nc2ncccc2[nH]1)c1ccc(C(C)C)cc1	-5%	-14%	.	.	.	.
CC(C)c1ccc(N2C(=O)CC(NNC(=O)c3ccccc3Cl)C2=O)cc1 (configuration not stated)	0%	.	-2%	-2%	2%	1%
COc1cc(NC(=O)c2ccc3c(c2)OCCO3)ccc1NC(=O)c1cccs1	5.4µM*	20%	4%	2%	18%	18%
SMILES	FLuc modulator	SMN2 splice up	ELG1 repair inh	ELG1 genotox	Rab9 promoter act	NPC1 prom act
CNC(=O)COC(=O)c1cccnc1SC	1%	-7%	7%	0%	-1%	1%
O=C(NN1CCOCC1)c1cc(-c2ccccc2)nc2ccccc12	1%	-12%	6%	0%	-7%	1%
Cc1ccc(Cc2cn3cc(-c4ccc(F)cc4)nc3s2)cc1	0.76µM*	?	.	.	.	.
CCCCN1C(=O)C(O)(c2c[nH]c3ccccc23)c2cc(Br)ccc21 (configuration not stated)	-10%	8%	.	.	.	.
CC(C)N(C)S(=O)(=O)c1ccc(Cl)c(C(=O)O)c1	5%	18%	-14%	1%	9%	-5%
O=C(Nc1ccc(OC(F)(F)F)cc1)C1CCCN(C(=O)c2ccc(Cl)cc2)C1 (configuration not stated)	-1%	.	?	-11%	-10%	2%
CCOc1ccc(CC(=O)Nc2c(C(=O)c3ccc(C)cc3)oc3ccccc23)cc1OCC	-1%	-1%	.	.	.	.
COc1ccc(-c2csc(Nc3ccccc3)[n+]2CC(O)c2ccc([N+](=O)[O-])cc2)cc1 (configuration not stated)	1%	.	21µM*	-10%	-5%	6%
COc1ccccc1Nc1nnc(SCc2nnc(-c3cc(OC)c(OC)c(OC)c3)o2)s1	0%	-4%	6.5µM*	-1%	-1%	-3%
CCCCOC(=O)Nc1nnc(/C=C/c2ccc(OC)cc2)s1	?	-4%	?	2%	-1%	-4%
O=C(OCC(F)(F)F)c1cccc(COc2ccc3ccccc3c2)c1	3.4µM*	0.45µM*	?	?	?	1µM*
N/C(=N\OC(=O)CCCOc1ccc(Cl)cc1Cl)c1ccccn1	-19%	-3%	3%	2%	0%	-8%
COC(=O)C1CCN(C(=O)/C=C/c2ccc3c(c2)OCO3)CC1	?	.	?	?	1.3µM*	0.79µM*
CCOc1ccc(N/C(=N/c2nc(C)cc(C)n2)NC(=O)CC)cc1	1%	.	18µM*	-7%	-7%	-1%
COc1ccccc1NC(=O)Nc1ccc(Cc2ccncc2)cc1	17µM*	-3%	?	6%	13%	5%
O=C(Nc1ccccc1N1CCN(C(=O)c2ccccc2)CC1)c1ccccc1Cl	-2%	.	?	-4%	-2%	-10%
CCC(=O)Nc1cccc(NC(=S)NC(=O)c2cc3ccccc3o2)c1	0.6µM*	2.8µM*	?	23µM*	1.1µM*	1.1µM*
C/C(=N/NC(=O)c1ccco1)c1ccc(NC(=O)c2ccc(Br)o2)cc1	?	.	?	13%	?	?
